Among the data in PubChem BioAssay (NCATS) are Potency values, retold here.

Calls of active or inactive are those of the source. Entries that show only a call come without a potency. Calls follow the shape of the dose curve; as a rule, active = well fitted activation curve with a large enough effect; inconclusive = small, poorly fitted or top-dose-only effect; inactive = flat fitted curve, though single readings scatter.
Potency is read from the fitted curve at half-maximal effect.

This assay is described as follows: Cellular Toxicity (caspase-3) SHSY5Y (AID 657). As to conditions: SH-SY5Y caspase-3 activation; series mostly up to 91.7 µM. The source says:
NIH Chemical Genomics Center [NCGC]
NIH Molecular Libraries Screening Centers Network [MLSCN]
National Institutes of Environmental Health Sciences [NIEHS]
National Toxicology Program [NTP]
We have developed a 1536-well cell-based assay for quantitative high throughput screening (qHTS) against a number of cell lines to determine in vitro caspase 3/7 activity of small molecules. This particular assay uses the SH-SY5Y cell line which is derived from human neuroblastoma.
NCGC Assay Protocol Summary:
The Caspase-Glo 3/7 assay (Promega) is a homogeneous method to measure caspase-3 and caspase-7 activities in cultured cells. The quantitation of caspase 3/7 activity is based on the cleavage of a peptide-aminoluciferin substrate. After caspase cleaves the substrate the free aminoluciferin is liberated and serves as the substrate of luciferase, which generates the light. The luminescent signal is proportional to the amount of caspase 3/7 activity present.
Using the Caspase-Glo 3/7 assay, the amount of caspase 3/7 activity was measured in the SH-SY5Y cell line with complete culture medium following compound treatment for 16 hours. The assay was performed in opaque white 1536-well plates. In the screen, staurosporine and doxorubicin were used as positive controls. Library compounds were measured for their ability to cause the activation of caspase 3/7 in the cell line, as reflected by an increase in luminescence signal, in a concentration-dependent manner. Data were normalized to the controls for basal activity (DMSO only) and 100% stimulation (10 uM staurosporine). AC50 values were determined from concentration-response data modeled with the standard Hill equation.
qHTS protocol for caspase 3/7 assay in SH-SY5Y cells
[Step] [Parameter] [Value] [Description]
1. Reagent; 5 uL; 1500 SH-SY5Y cells/well
2. Time; 5 hr; 37 °C incubation
4. Controls; 23 nL; doxorubicin 7 pM to 100 uM & staurosporine 1.4 pM to 20 uM
5. Time; 16 hr; 37 °C incubation
6. Reagent; 5 uL; Caspase-Glo 3/7 reagent
7. Time; 1 hr; Room Temperature
8. Detection; Luminescence; Viewlux plate reader
Keywords: caspase 3/7, apoptosis, SH-SY5Y cell line, luminescence, NTPHTS, NTPHTS_NCGC, NIEHS, EPA, DSSTox, MLSMR, MLSCN, NIH Roadmap, qHTS, NCGC
Consider `CN(C)c1ccc(C2(c3ccc(N(C)C)cc3)OC(=O)c3cc(N(C)C)ccc32)cc1`, for which the Potency entry was “inactive”.

Consider `C/C=C1\C(=O)C[C@H]2[C@@H]3CCC4=CC(=O)CC[C@]4(C)[C@H]3CC[C@]12C`, for which the Potency entry is “inactive”.

With `O=C=Nc1ccc(Cc2ccc(N=C=O)cc2)cc1`, the Potency result is “inactive”.

With `CCCCCC/C(C=O)=C\c1ccccc1`, the Potency entry is “inactive”.

With `Nc1ccc2cc3ccccc3cc2c1`, the Potency result is “inactive”.

Consider `CO[C@H]1/C=C/O[C@@]2(C)Oc3c(C)c(O)c4c(O)c(c5c(c4c3C2=O)NC2(CCN(CC(C)C)CC2)N=5)=NC(=O)/C(C)=C\C=C\[C@H](C)[C@H](O)[C@@H](C)[C@@H](O)[C@@H](C)[C@H](OC(C)=O)[C@@H]1C`, for which the Potency result was “inactive”.

For `CC/C(=C(\c1ccccc1)c1ccc(OCCN(C)C)cc1)c1ccc(O)cc1`, the Potency entry was “inactive”.

Regarding `C=CC(=O)OCC(CO)(COC(=O)C=C)COC(=O)C=C`, the Potency is 2.51 µM (active).

With `O=C1OC2(c3cc(Br)c(O)c(Br)c3Oc3c2cc(Br)c(O)c3Br)c2c(Cl)c(Cl)c(Cl)c(Cl)c21`, the Potency result was “inactive”.

For `CCC(C)Nc1ccc(NC(C)CC)cc1` (stereo not given), the Potency entry is “inactive”.

As for `Cc1cc(Nc2ccc(O)cc2)ccc1N`, the Potency entry is “inactive”.

Take `O=[N+]([O-])c1cc([N+](=O)[O-])c2ccc(S(=O)(=O)O)cc2c1O`: the Potency result is “inactive”.

With `O=Cc1ccc(Cl)c(Cl)c1`, the Potency entry is “inactive”.

For the compound `Cc1cccc(O)c1C`, the Potency entry is “inactive”.

On to `Oc1ccc2cc(SSc3ccc4cc(O)ccc4c3)ccc2c1`, for which the Potency entry was “inactive”.

Turning to `c1ccc2c(c1)-c1cccc3c1c-2cc1ccccc13`, the Potency entry is “inactive”.

`O=C(OCC(COC(=O)c1ccccc1)(COC(=O)c1ccccc1)COC(=O)c1ccccc1)c1ccccc1`: the Potency result is “inactive”.

Consider `Cc1ccc(S(=O)(=O)Oc2ccc(N=Nc3ccc(-c4ccc(N=Nc5c(O)ccc6cc(S(=O)(=O)O)cc(S(=O)(=O)O)c56)c(C)c4)cc3C)cc2)cc1`, for which the Potency result was “inactive”.

With `CN1[C@H]2CC(OC(=O)[C@H](CO)c3ccccc3)C[C@H]1[C@H]1O[C@H]12` (stereo not given in full), the Potency result was “inactive”.

`C=C(C)c1ccccc1`: the Potency entry is “inactive”.

Regarding `CC(=O)Nc1ccc(C(=O)CCl)cc1`, the Potency entry is “inactive”.

Turning to `ClC1=C(Cl)C(Cl)(Cl)C(Cl)=C1Cl`, the Potency entry is “inactive”.

With `CNc1ccc(O)cc1`, the Potency entry is “inactive”.

Consider `O=C(/C=C/c1ccc(O)c(O)c1)OC1C[C@](O)(C(=O)O)C[C@@H](O)[C@H]1O` (stereo not given in full), for which the Potency entry is “inactive”.

As to `c1ccc2c(c1)ccc1cc3c(ccc4ccccc43)cc12`, the Potency result was “inactive”.
